This is an account of results in the supplement of paper PMC8728848.

Holding throughout (experiment): glycan array binding signal (z-score within array); higher = stronger binding
Settings in all cases: glycan notation: IUPAC condensed, linker removed

Assay [1] has as its target Fuc(a1-2)Gal(b1-4)GlcNAc(b1-2)Man(a1-3)[Fuc(a1-2)Gal(b1-4)GlcNAc(b1-2)Man(a1-6)]Man(b1-4)GlcNAc(b1-4)GlcNAc. The method in brief:
(§1)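 Glycan array data came from 3228 arrays in the Consortium for Functional Glycomics database, and only arrays with an available protein sequence were kept. Glycan names were put into IUPAC-condensed notation, and columns mapping to the same glycan were averaged. The binding signal is a within-array Z-score, averaged across arrays of one protein sequence run at different concentrations or buffers and across linkers. A negative Z-score can be read as non-binding.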

The target of assay [2] is Fuc(a1-2)Gal(b1-4)[Fuc(a1-3)]GlcNAc(b1-2)Man(a1-3)[Fuc(a1-2)Gal(b1-4)[Fuc(a1-3)]GlcNAc(b1-2)Man(a1-6)]Man(b1-4)GlcNAc(b1-4)[Fuc(a1-6)]GlcNAc. In short, it runs like this:
as §1

Assay [3] addresses Fuc(a1-2)Gal(b1-4)[Fuc(a1-3)]GlcNAc(b1-3)GalNAc. In short, it runs like this: as §1
Assay [4] concerns the target Fuc(a1-2)Gal3S(b1-4)GlcNAc. In short, it runs like this: as §1
Assay [5] has as its target Fuc(a1-2)Gal6S(b1-4)Glc. The method in brief:
as §1

Assay [6] deals with Fuc(a1-2)[GalNAc(a1-3)]Gal(b1-4)GlcNAc(b1-2)Man(a1-3)[Fuc(a1-2)[GalNAc(a1-3)]Gal(b1-4)GlcNAc(b1-2)Man(a1-6)]Man(b1-4)GlcNAc(b1-4)[Fuc(a1-6)]GlcNAc. The method in brief:
as §1

Assay [7] addresses Fuc(a1-3)[Gal(b1-4)]GlcNAc(b1-2)Man(a1-3)[Fuc(a1-3)[Gal(b1-4)]GlcNAc(b1-2)Man(a1-6)]Man(b1-4)GlcNAc(b1-4)[Fuc(a1-6)]GlcNAc. The method in brief:
as §1

The target of assay [8] is Gal(a1-3)Gal(b1-4)GlcNAc. In short, it runs like this:
as §1

Assay [9] has as its target Gal(a1-3)Gal(b1-4)GlcNAc(b1-2)Man(a1-3)[Gal(a1-3)Gal(b1-4)GlcNAc(b1-2)Man(a1-6)]Man(b1-4)GlcNAc(b1-4)GlcNAc. In short, it runs like this: as §1
Assay [10] deals with Gal(a1-4)Gal(b1-3)GlcNAc(b1-2)Man(a1-3)[Gal(a1-4)Gal(b1-3)GlcNAc(b1-2)Man(a1-6)]Man(b1-4)GlcNAc(b1-4)GlcNAc. The method in brief:
as §1

Assay [11] addresses Gal(a1-4)Gal(b1-4)GlcNAc(b1-2)Man(a1-3)[Gal(a1-4)Gal(b1-4)GlcNAc(b1-2)Man(a1-6)]Man(b1-4)GlcNAc(b1-4)GlcNAc. In short, it runs like this: as §1
Assay [12] has as its target Gal(b1-3)Gal(b1-4)GlcNAc. In short, it runs like this:
as §1

For assay [13], the target named is Gal(b1-3)GalNAc(b1-3)Gal(a1-4)Gal(b1-4)Glc. The method in brief:
as §1

Assay [14] concerns the target Gal(b1-3)GlcNAc(b1-2)Man. In short, it runs like this:
as §1

Assay [15] addresses Gal(b1-3)GlcNAc(b1-2)Man(a1-3)[Gal(b1-3)GlcNAc(b1-2)Man(a1-6)]Man(b1-4)GlcNAc(b1-4)GlcNAc. In short, it runs like this:
as §1

Assay [16] addresses Gal(b1-3)[Fuc(a1-4)]GlcNAc(b1-2)Man(a1-3)[Gal(b1-3)[Fuc(a1-4)]GlcNAc(b1-2)Man(a1-6)]Man(b1-4)GlcNAc(b1-4)[Fuc(a1-6)]GlcNAc. The method in brief:
as §1

Assay [17] concerns the target Gal(b1-4)GalNAc(a1-3)[Fuc(a1-2)]Gal(b1-4)GlcNAc. The method in brief: as §1
Assay [18] concerns the target Gal(b1-4)GlcNAc(b1-2)Man(a1-3)Man(b1-4)GlcNAc(b1-4)GlcNAc. The method in brief: as §1
Assay [19] has as its target Gal(b1-4)GlcNAc(b1-2)Man(a1-3)[Gal(b1-4)GlcNAc(b1-2)Man(a1-6)]Man(b1-4)GlcNAc(b1-4)[Fuc(a1-6)]GlcNAc. The method in brief:
as §1

Assay [20] has as its target Gal(b1-4)GlcNAc(b1-2)Man(a1-6)[GlcNAc(b1-2)Man(a1-3)]Man(b1-4)GlcNAc(b1-4)GlcNAc. In short, it runs like this: as §1
Assay [21] has as its target Gal(b1-4)GlcNAc(b1-2)[Gal(b1-4)GlcNAc(b1-6)]Man(a1-6)[Gal(b1-4)GlcNAc(b1-2)Man(a1-3)]Man(b1-4)GlcNAc(b1-4)GlcNAc. In short, it runs like this:
as §1

Assay [22] addresses Gal(b1-4)GlcNAc(b1-3)Gal(b1-4)GlcNAc(b1-2)Man(a1-3)[Gal(b1-4)GlcNAc(b1-3)Gal(b1-4)GlcNAc(b1-2)Man(a1-6)]Man(b1-4)GlcNAc(b1-4)[Fuc(a1-6)]GlcNAc. The method in brief:
as §1

Assay [23] deals with Gal(b1-4)GlcNAc(b1-3)Gal(b1-4)GlcNAc(b1-2)[Gal(b1-4)GlcNAc(b1-3)Gal(b1-4)GlcNAc(b1-6)]Man(a1-6)[Gal(b1-4)GlcNAc(b1-3)Gal(b1-4)GlcNAc(b1-2)Man(a1-3)]Man(b1-4)GlcNAc(b1-4)GlcNAc. The method in brief:
as §1

Assay [24] addresses Gal(b1-4)GlcNAc(b1-3)Gal(b1-4)GlcNAc(b1-3)Gal(b1-4)GlcNAc(b1-3)Gal(b1-4)GlcNAc(b1-2)Man(a1-3)[Gal(b1-4)GlcNAc(b1-3)Gal(b1-4)GlcNAc(b1-3)Gal(b1-4)GlcNAc(b1-3)Gal(b1-4)GlcNAc(b1-2)Man(a1-6)]Man(b1-4)GlcNAc(b1-4)[Fuc(a1-6)]GlcNAc. The method in brief: as §1

Shown is part of a subset that was picked to be rich in the strongest signals.

B1: PX9961T-pdi-555-33-555 (Parabacteroides distasonis) (protein)
chain: FDEETAFQSPTLVYVNTVASLYNNMFKIMGNDRHVYDLNTFSSDEAMLPCRIGDWEDGGLWQNIFLHRWGTMNDLTKNSWDFLYEQIGKCNQSVDKLQAFAEEQPDVEYFKVYLEEVRAVRAFFYYELLDLFARVPLVTSSTTPMSEVKQSERSVVFNFVRSELEEALPYLSDNRSNQKGEYYGRITKPVAYMILAKLALNAEVYADDNWTDGNRPAGKNIKFTVDGKEMNAWEATIAYVDKLEALGYKLQGNFSENFAVANETSVENIFTVPMDPVAYPDAKDYNLVRTRHYDHATAYGQSGWNGSCATVKAMNVFKFGTADEDPRCKLTYFTGEVTGPDGKTIYTEWDGQKVPLKYEPNAPKVYMDASDGLLVKTAGARMAKYEFDQNAQDGGNLHGNDCVIFRFADALLMKAEAKIRLGQNGDDEVNQVRNRVGAKPLQNVTLDTLLDERMLELAWEGVRRQDLIRFGKFTEATVDRYVGVKHFASSLDYQEDKTGYTTVFSIYADILSLNPNLTQNPGY
B1: the “glycan array binding signal (z-score)” value in assay [1] is 1.91; in [2] it was 0.323; in assay [3], -0.359; in assay [4], -0.354; in assay [5], -0.589; in [6] it was 2.12. Further, the “glycan array binding signal (z-score)” value in assay [7] was -0.637; in [8] it was 0.037; in [9], 0.963; in assay [10] it was 2.7; in assay [11], 1.51; in [12], -0.663. The “glycan array binding signal (z-score)” value was -0.576 in [13]; 0.661 in assay [14]; -0.248 in assay [15]; -0.151 in assay [16]; -0.527 in [17]; -0.441 in assay [18]. In addition, the “glycan array binding signal (z-score)” value is 0.171 in assay [19]; -0.306 in assay [20]; -0.161 in [21]; 0.672 in [22]; 1.53 in assay [23]; 0.109 in assay [24].
